# Results filed as inconclusive are left out. A number with no mark means an inactive call. Calls follow the shape of the dose curve; as a rule, active = well fitted cell-killing curve with a large enough effect in the repeat runs; inconclusive = weak or mixed curves; inactive = flat fitted curve, though single readings scatter.
# Assay: qHTS assay to identify small molecule antagonists of the TGF-beta/Smad signaling pathway - cell viability counter screen (AID 1346824); also: nearly all actives have a fitted effect of over 50% in size
# Settings: SBE-bla HEK293T viability, CellTiter-Glo luminescence; series mostly up to 76.8 µM; viability change, negative = cytotoxic: at the top concentration
# From the text: U.S. Tox21 Program National Center for Advancing Translational Sciences [NCATS] NIH Chemical Genomics Center [NCGC] U.S. Environmental Protection Agency [EPA] National Institutes of Environmental Health Sciences [NIEHS] National Toxicology Program [NTP] U.S. Food and Drug Administration [FDA] Tox21 Assay Overview: Transforming growth factor beta (TGF-beta) superfamily consists of a large number of structurally related dimeric proteins that act as hormones or local mediators in regulating a wide range of biological functions. This superfamily includes TGF-betas themselves, the bone morphogenetic proteins (BMPs) and the activins. These ligands induce oligomerization of serine/threonine receptor kinases and phosphorylate the cytoplasmic signaling molecules of Smad protein family. CellSensor SBE-bla HEK 293T cell line (Life Technologies, Carlsbad, CA), responsive to TGF-beta was used to screen Tox21 10K compound library for identification of agonists/antagonists of the Smad signaling pathway. This cell line contains a beta-lactamase reporter gene under control of the Smad binding element (SBE) stably integrated into HEK 293T cells. Also cytotoxicity of the compounds was tested in parallel by measuring the cell viability using CellTiter-Glo assay system in the same wells.
# Tox21 Assay Protocol Summary: SBE-bla HEK 293T cells were dispensed at 4,000/well in 5 uL of assay medium into black wall/clear-bottom 1536-well plates using a Multidrop Combi (ThermoFisher Scientific, Waltham, MA) dispenser. After the assay plates were incubated at 37 C and 5% CO2 for an overnight, 23 nL of compounds dissolved in DMSO, positive controls or DMSO only was transferred to the assay plate by a Pintool station (Kalypsys, San Diego, CA). Compound transfer was followed by the addition of 1 uL of 0.25 ng/mL TGF-beta1 or assay buffer using two separate tips of Flying Reagent Dispenser (FRD, Aurora Discovery, San Diego, CA). The assay plates were incubated at 37 C and 5% CO2 for 5 hr. One uL of LiveBLAzer B/G FRET substrate (Life Technologies) was added using a Flying Reagent Dispenser (FRD, Aurora Discovery, San Diego, CA) and the plates were incubated at room temperature for 2 hr. Fluorescence intensity (405 nm excitation, 460 nm and 530 nm emissions) was measured using an Envision plate reader (PerkinElmer, Shelton, CT). For cytotoxicity read, 4 uL of CellTiter-Glo reagent (Promega Corporation, Madison, WI) was added to each well of the assay plates using FRD. After 30 min incubation at room temperature, the luminescence intensity was measured using ViewLux plate reader (PerkinElmer).
# % is scaled to controls: 0 for no effect and ±100 for the full control effect.
row,SMILES,"viability change, negative = cytotoxic"
1,CC[N+](CC)(CC(=O)Nc1c(C)cccc1C)Cc1ccccc1 (tested in a mixture with another compound),2.69% [at 35.3 µM]
2,O=C(O)CCCC[P+](c1ccccc1)(c1ccccc1)c1ccccc1,2.9% [at 35.3 µM]
3,CC(C)(C)OC(=O)c1cccc(N)c1,1.17%
4,O=C1NC(=O)C2CC=CCC12 (stereo not given),5.24%
5,O=C(O)Cc1csc(-c2ccc(Cl)cc2)n1,-8.35% [at 35.3 µM]
6,CC1OC1C1CCC2(C)OC2C1 (stereo not given),-2.92%
7,Clc1cc(Cl)c(Cl)nc1Cl,5.73%
8,[Ca+2],0.541%
9,CC(=O)c1ccccc1[N+](=O)[O-],3.82%
10,CCN[C@H]1C[C@H](C)S(=O)(=O)c2sc(S(N)(=O)=O)cc21,0.406% [at 35.3 µM]
11,C=CCOCC(O)CO (stereo not given),0.964%
12,CC(C)C(=O)OC(=O)C(C)C,24.9%
13,O=S(=O)(O)c1cccc2c(S(=O)(=O)O)cccc12,4.09%
14,O=CN(CCO)CCO,-9.13%
15,COC(=O)Nc1ccc(Cl)c(Cl)c1,-8.56%
16,CC(=O)Oc1cccc(C)c1,-0.554% [at 35.3 µM]
17,CNC(=O)Nc1ccc(Cl)c(Cl)c1,-17.9%
18,Cc1coc2ccccc2c1=O,4.07% [at 35.3 µM]
19,CCOC(=O)OC(C)OC1=C(C(=O)Nc2ccccn2)N(C)S(=O)(=O)c2ccccc21 (stereo not given),-2.48% [at 35.3 µM]
20,C[C@@H]1C[C@H]2[C@@H]3C[C@H](F)C4=CC(=O)C(Cl)=C[C@]4(C)[C@@]3(F)[C@@H](O)C[C@]2(C)[C@@]1(O)C(=O)CO,-9.17% [at 35.3 µM]

row,SMILES,"viability change, negative = cytotoxic"
1,CC(C)NNC(=O)c1ccncc1,-0.151% [at 35.3 µM]
2,Cc1nc2ccc(CN(C)c3ccc(C(=O)N[C@@H](CCC(=O)O)C(=O)O)s3)cc2c(=O)[nH]1,-2.01% [at 35.3 µM]
3,C=CC(=O)OCCCl,-4.9%
4,C[N+](C)(C)CCCCCCCCCC[N+](C)(C)C,0.111% [at 35.3 µM]
5,CC1=CC(=O)[C@H]2C[C@@H]1C2(C)C,3.1%
6,CCOC(=O)COC(=O)c1ccccc1C(=O)OCC,1.4%
7,CC(C)COC(=O)c1ccc(N)cc1,3.14% [at 35.3 µM]
8,CCN1C=CN(C)C1C (stereo not given),4.43%
9,C=C[Si](OC(C)=O)(OC(C)=O)OC(C)=O,1.59%
10,CC(C)CCCO,-0.682%
11,Nc1ccncc1N,5.07% [at 35.3 µM]
12,Cc1ccccc1N=C(N)N=C(N)N,-4.74%
13,C[C@@H]1CCC[C@H](C)N1,1.06% [at 35.3 µM]
14,CC1=NS(=O)(=O)c2cc(Cl)ccc2N1,-12.1% [at 35.3 µM]
15,CCN[C@@H]1C[C@H](N)[C@@H](OC2OC(CN)=CCC2N)[C@H](O)[C@H]1O[C@H]1OC[C@](C)(O)[C@H](NC)[C@H]1O (stereo not given in full),6.56% [at 0.29 µM]
16,O=C(CO)[C@@H](O)[C@H](O)[C@@H](O)CO,7.34% [at 35.3 µM]
17,C[N+]1(C)CCCC(OC(=O)C(O)(c2ccccc2)c2ccccc2)C1 (stereo not given),3.57% [at 35.3 µM]
18,O=C1c2ccccc2C(=O)c2cc(O)ccc21,10.8%
19,CCCCCCCCCC[N+](C)(C)[O-],9.94%
20,COCCOCC(OC)OC,-11.7% [at 35.3 µM]
